Consider 12 compounds from PubChem BioAssay (NCI).

Where “and” joins values, the source holds several entries; their conditions need not be identical. Equal values may be shown once. The panel holds about 83,000 compounds, 20% with a hit somewhere; the sample as a whole holds those more often.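 Note: values are percent growth. 100 is the growth of untreated cells, values between 100 and 0 indicate rising inhibition; between -100 and 0 indicates cell death.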 Calls of active or inactive are those of the source. How the source made its calls: active means growth percent below 10; inactive means the rest.

The test system of one assay is TK-10 renal. As to the kind of experiment: NCI-60 one-dose screen, 48 h (100 = growth as untreated, 0 = no growth, -100 = all killed). As to conditions: 10 µM unless noted.
As for `CCCCCCCCCCCCCC1=C(O)C(=O)C(CC2=C(O)C(=O)C(CCCCCCCCCCCCC)=C(O)C2=O)=C(O)C1=O`, the growth is 33% [100 µM] (inactive) and -1.5% [100 µM] (active).

For the compound `CC(=O)c1cc2c(s1)C(=O)c1ccsc1C2=O`, the growth was -38.1% [100 µM] (active) and -100% [100 µM] (active).

Turning to `NC1=NN(c2ccccc2)C2(c3ccncc3C(=O)O)C1C(N)=NN2c1ccccc1` (configuration not stated), the growth was 106% [100 µM] (inactive) and 9.31% [100 µM] (active).

Consider `O=C1C=C(Nc2ccc(S(=O)(=O)Nc3nccs3)cc2)c2ccccc2C1=O`, for which the growth was 171% [100 µM] (inactive) and -86% [100 µM] (active).

Turning to `N#Cc1cnn2c1n[n+]([O-])c1ccc(Cl)cc12`, the growth is 98.1% [100 µM] (inactive) and -100% [100 µM] (active).

Consider `C[C@]12CC[C@@H]3c4cc(Br)c(O)c(Br)c4CC[C@H]3[C@@H]1CC(Br)C2=O` (some centres not stated), for which the growth is -93.2% [100 µM] (active) and -97.6% [100 µM] (active).

The next assay has as its system SR leukemia. Described as above. As to conditions: 10 µM unless noted.
As to `CC(=O)OCC1OC([S-])C(OC(C)=O)C(OC(C)=O)C1OC(C)=O.[Au+].c1ccc(CN2[CH-]N(Cc3ccccc3)C(c3ccccc3)=C2c2ccccc2)cc1`, the growth was -8.38% [4.75 µM] (active).

For `N#C[S-].[Au+].c1ccc(CN2[CH-]N(Cc3ccccc3)C(c3ccccc3)=C2c2ccccc2)cc1`, the growth is -8.44% (active).

In the case of `CC(=O)OCC1O[C@@H]([S-])C(OC(C)=O)[C@H](OC(C)=O)[C@@H]1OC(C)=O.[Au+].c1ccc(CN2[CH-]N(Cc3ccccc3)C(c3ccccc3)=C2c2ccccc2)cc1`, the growth is -29.1% (active).

Another assay deals with OVCAR-4 ovarian. Described as above. The conditions noted are these: 10 µM unless noted.
Turning to `C1CCC([PH+](C2CCCCC2)C2CCCCC2[PH+](C2CCCCC2)C2CCCCC2)CC1.O=C(C1[CH-]CCCC1)C1CCCC[N-]1.[Au]` (configuration not stated), the growth is 18.2% (inactive).

Consider `NC(=O)c1c(Br)c(Br)c(Br)c(Br)c1C(=O)O` (tested in a mixture with another compound), for which the growth was 94.3% (inactive).

For `C1CCC([PH+](C2CCCCC2)C2CCCCC2[PH+](C2CCCCC2)C2CCCCC2)CC1.[Au].[CH-]1CCCCC1CC1CCCC[N-]1` (configuration not stated), the growth was 37.5% (inactive).
